# Tests used:
# Assay in all cases: DAPPL (digital affinity profiling via proximity ligation, sequencing); 10 mM Tris-HCl pH 7.5, 50 mM NaCl, 1 mM DTT, 4% glycerol, room temperature, 30 min; GST-TFs on glutathione beads, 16-mer random dsDNA library, 0.1% formaldehyde crosslink after washing; high values mean tight binding
# [1] = biological target: T1, FEV (Homo sapiens, UniProt Q99581 1-238); details: protein: recombinant; tags: N-terminal GST; dsDNA, one strand shown
# T1 sequence: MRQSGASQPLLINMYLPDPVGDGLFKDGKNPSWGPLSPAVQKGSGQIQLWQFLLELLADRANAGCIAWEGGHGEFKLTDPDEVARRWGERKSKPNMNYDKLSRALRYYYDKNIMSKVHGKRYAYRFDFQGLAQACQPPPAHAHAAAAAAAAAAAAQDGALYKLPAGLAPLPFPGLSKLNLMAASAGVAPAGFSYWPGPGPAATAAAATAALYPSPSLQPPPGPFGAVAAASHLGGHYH
# Outline: (§1)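 Human transcription factors were made in yeast as GST fusions, captured on glutathione beads and barcoded with DNA. With a tag-only sample included, the pool was incubated with 200 nmole of a random double-stranded 16-mer DNA library in Tris/NaCl/DTT/glycerol buffer at room temperature for 30 min, then crosslinked with 0.1% formaldehyde after washing, ligated by proximity, amplified and sequenced. For binding signal, each hexamer's read frequency for a factor is divided by its frequency for the tag-only sample.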
# [2] = biological target: ETV5 (Homo sapiens, UniProt P41161 1-510); details: protein: recombinant; tags: N-terminal GST; dsDNA, one strand shown
# ETV5, sequence (P41161 whole entry): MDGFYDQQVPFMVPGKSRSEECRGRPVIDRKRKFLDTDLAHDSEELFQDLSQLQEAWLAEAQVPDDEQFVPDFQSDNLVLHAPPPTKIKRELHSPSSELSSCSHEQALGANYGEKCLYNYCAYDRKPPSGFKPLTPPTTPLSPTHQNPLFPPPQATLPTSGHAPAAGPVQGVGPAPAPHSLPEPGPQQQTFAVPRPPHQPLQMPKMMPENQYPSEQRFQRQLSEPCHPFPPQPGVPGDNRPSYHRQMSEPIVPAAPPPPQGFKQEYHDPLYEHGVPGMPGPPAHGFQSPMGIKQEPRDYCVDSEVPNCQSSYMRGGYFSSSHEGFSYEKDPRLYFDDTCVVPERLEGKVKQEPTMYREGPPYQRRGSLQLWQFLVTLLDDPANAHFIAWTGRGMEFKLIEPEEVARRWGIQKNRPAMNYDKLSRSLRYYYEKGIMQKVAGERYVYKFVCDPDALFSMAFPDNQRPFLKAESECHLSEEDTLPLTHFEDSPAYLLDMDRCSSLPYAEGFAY
# Outline: as §1
# [3] = biological target: HSF1 (Homo sapiens, UniProt Q00613 1-529); details: protein: recombinant; tags: N-terminal GST; chain copies: 3; dsDNA, one strand shown
# HSF1, sequence (Q00613 whole entry): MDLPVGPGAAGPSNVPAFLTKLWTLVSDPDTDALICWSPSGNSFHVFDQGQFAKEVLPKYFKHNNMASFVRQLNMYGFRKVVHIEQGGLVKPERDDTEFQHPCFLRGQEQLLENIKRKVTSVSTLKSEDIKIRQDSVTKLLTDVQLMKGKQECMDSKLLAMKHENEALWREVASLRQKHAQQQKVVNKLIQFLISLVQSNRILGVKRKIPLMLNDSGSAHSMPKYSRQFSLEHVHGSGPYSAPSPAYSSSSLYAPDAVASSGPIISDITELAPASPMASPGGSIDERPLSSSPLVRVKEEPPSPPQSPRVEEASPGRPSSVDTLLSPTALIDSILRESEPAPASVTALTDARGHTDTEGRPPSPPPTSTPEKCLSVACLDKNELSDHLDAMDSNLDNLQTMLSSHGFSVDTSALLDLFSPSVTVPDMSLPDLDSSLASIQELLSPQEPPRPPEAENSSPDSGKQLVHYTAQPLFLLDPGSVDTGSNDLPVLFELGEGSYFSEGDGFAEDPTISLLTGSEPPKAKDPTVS
# Outline: as §1
# [4] = biological target: T2, SPIC (Homo sapiens, UniProt Q8N5J4 1-248); details: protein: recombinant; tags: N-terminal GST; dsDNA, one strand shown
# T2 sequence: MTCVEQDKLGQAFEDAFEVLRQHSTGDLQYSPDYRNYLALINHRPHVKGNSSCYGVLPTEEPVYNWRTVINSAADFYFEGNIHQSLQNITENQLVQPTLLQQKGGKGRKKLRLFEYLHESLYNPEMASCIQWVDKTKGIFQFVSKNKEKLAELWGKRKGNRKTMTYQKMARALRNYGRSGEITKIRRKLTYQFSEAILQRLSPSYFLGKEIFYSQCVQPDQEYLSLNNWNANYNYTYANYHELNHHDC
# Outline: as §1
# [5] = biological target: ELF4 (Homo sapiens, UniProt Q99607 1-663); details: protein: recombinant; tags: N-terminal GST; dsDNA, one strand shown
# ELF4, sequence (Q99607 whole entry): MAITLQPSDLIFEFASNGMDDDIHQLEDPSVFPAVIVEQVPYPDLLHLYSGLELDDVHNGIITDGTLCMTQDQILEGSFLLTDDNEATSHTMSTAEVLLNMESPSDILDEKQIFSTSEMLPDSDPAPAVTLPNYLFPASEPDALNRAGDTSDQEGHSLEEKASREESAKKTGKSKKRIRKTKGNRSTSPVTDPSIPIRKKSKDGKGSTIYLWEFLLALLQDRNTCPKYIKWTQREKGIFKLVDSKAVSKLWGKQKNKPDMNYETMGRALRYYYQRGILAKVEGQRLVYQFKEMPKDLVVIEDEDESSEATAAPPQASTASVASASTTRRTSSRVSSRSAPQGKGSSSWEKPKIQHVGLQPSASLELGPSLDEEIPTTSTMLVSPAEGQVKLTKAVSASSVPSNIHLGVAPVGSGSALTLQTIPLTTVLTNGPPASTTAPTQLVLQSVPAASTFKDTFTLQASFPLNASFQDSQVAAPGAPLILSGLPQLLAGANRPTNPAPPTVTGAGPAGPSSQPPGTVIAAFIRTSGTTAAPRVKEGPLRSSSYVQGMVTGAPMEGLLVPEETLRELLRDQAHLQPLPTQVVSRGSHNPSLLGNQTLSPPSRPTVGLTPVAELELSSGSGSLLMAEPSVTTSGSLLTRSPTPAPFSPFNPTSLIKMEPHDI
# Outline: as §1
# [6] = biological target: T3, ELK4 (Homo sapiens, UniProt P28324-2 1-405); details: protein: recombinant; tags: N-terminal GST; dsDNA, one strand shown
# T3 sequence: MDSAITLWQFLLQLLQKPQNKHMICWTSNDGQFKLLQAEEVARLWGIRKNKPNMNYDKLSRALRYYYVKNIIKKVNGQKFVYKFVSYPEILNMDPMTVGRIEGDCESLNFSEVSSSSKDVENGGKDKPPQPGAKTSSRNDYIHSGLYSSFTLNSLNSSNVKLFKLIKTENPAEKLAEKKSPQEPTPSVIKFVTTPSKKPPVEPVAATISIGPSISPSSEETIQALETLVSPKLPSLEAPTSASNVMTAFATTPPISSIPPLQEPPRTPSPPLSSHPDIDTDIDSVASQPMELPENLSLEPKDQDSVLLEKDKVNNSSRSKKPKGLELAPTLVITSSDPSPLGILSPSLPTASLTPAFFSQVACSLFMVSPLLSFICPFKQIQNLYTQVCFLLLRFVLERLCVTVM
# Outline: as §1
# [7] = biological target: T4, ETV2 (Homo sapiens, UniProt O00321 1-342); details: protein: recombinant; tags: N-terminal GST; dsDNA, one strand shown
# T4 sequence: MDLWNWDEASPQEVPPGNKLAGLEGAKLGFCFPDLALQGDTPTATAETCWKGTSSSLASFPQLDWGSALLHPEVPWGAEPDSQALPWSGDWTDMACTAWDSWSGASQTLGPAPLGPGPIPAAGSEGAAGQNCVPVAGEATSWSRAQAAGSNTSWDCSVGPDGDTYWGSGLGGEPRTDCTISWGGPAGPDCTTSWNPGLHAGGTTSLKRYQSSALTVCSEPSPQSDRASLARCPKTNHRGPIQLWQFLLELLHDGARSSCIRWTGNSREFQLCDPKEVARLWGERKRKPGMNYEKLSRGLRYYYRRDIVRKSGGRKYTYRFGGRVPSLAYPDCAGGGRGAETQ
# Outline: as §1
# [8] = biological target: T5, ELF3 (Homo sapiens, UniProt P78545 1-371); details: protein: recombinant; tags: N-terminal GST; dsDNA, one strand shown
# T5 sequence: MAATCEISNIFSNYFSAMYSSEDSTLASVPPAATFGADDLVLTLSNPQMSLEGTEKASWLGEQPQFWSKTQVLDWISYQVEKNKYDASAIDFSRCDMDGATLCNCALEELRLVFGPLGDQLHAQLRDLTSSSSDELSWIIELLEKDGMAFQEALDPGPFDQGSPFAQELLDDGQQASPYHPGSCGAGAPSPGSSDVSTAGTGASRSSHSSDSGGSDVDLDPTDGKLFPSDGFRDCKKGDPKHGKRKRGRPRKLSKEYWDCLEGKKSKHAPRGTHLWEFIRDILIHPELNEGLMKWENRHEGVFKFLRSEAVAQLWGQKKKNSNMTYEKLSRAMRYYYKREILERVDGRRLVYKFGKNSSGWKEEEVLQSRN
# Outline: as §1
# [9] = biological target: CRX (Homo sapiens, UniProt O43186 1-299); details: protein: recombinant; tags: N-terminal GST; dsDNA, one strand shown
# CRX, sequence (O43186 whole entry): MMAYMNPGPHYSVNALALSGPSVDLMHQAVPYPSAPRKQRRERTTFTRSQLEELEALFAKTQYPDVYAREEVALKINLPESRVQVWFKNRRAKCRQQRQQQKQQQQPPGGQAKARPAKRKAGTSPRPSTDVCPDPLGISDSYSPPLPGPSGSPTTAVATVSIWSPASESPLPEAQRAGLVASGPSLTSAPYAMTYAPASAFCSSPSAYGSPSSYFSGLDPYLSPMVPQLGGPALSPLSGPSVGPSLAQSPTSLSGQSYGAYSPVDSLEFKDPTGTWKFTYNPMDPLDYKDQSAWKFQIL
# Outline: as §1
# [10] = biological target: ETV1 (Homo sapiens, UniProt P50549 1-477); details: protein: recombinant; tags: N-terminal GST; dsDNA, one strand shown
# ETV1, sequence (P50549 whole entry): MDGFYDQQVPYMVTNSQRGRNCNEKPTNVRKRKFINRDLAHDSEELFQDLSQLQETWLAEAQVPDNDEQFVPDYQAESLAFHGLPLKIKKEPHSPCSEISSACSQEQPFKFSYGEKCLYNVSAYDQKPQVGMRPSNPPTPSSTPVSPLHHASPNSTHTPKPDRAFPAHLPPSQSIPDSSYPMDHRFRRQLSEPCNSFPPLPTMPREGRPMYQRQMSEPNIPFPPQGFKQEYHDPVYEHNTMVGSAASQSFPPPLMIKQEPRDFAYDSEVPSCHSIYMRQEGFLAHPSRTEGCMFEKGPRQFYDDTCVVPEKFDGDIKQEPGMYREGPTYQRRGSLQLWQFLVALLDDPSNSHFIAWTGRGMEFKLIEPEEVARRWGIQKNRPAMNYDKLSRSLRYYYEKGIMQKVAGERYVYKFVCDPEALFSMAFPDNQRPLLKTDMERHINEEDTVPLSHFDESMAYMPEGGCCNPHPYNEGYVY
# Outline: as §1
# [11] = biological target: T6, ERF (Homo sapiens, UniProt P50548 1-548); details: protein: recombinant; tags: N-terminal GST; dsDNA, one strand shown
# T6 sequence: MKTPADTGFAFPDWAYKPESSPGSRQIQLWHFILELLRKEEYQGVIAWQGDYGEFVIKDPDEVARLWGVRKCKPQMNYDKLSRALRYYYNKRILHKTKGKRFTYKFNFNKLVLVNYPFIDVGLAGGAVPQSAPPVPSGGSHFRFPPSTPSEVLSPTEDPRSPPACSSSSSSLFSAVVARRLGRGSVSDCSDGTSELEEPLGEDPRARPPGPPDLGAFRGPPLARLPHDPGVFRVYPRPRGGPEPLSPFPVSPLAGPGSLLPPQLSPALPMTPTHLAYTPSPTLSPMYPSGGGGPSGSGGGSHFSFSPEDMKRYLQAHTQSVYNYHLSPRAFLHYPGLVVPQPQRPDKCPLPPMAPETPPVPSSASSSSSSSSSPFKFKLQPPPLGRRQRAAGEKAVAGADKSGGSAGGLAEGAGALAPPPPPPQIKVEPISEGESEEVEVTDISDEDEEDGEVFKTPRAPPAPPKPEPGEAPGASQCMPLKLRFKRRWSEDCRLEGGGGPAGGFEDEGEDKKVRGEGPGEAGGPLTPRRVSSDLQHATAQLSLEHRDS
# Outline: as §1
# [12] = biological target: T7, ETV3L (Homo sapiens, UniProt Q6ZN32 1-361); details: protein: recombinant; tags: N-terminal GST; dsDNA, one strand shown
# T7 sequence: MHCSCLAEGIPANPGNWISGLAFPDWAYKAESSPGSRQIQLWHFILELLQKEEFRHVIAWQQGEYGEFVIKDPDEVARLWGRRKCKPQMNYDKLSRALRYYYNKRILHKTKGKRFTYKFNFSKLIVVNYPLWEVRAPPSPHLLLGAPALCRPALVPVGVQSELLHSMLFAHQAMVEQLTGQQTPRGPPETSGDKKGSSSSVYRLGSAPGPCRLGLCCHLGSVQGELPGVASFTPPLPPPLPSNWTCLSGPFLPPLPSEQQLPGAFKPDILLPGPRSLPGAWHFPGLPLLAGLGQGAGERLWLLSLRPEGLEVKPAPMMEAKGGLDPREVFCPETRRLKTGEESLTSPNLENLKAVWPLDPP
# Outline: as §1
# [13] = biological target: T8, ETS2 (Homo sapiens, UniProt P15036 1-469); details: protein: recombinant; tags: N-terminal GST; dsDNA, one strand shown
# T8 sequence: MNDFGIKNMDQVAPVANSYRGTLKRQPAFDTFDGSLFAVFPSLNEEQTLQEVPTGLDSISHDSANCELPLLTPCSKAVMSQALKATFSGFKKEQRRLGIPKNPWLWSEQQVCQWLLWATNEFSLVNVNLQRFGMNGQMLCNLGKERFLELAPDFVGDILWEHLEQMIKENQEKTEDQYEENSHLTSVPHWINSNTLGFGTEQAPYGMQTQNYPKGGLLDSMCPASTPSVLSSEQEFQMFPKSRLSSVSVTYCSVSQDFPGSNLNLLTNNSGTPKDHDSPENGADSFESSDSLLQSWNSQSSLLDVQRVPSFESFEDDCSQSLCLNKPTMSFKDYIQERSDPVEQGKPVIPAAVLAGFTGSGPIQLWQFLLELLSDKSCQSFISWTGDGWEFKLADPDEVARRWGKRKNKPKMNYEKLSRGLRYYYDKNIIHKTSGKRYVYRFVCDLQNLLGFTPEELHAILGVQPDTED
# Outline: as §1
# [14] = biological target: T9, SPDEF (Homo sapiens, UniProt O95238 1-335); details: protein: recombinant; tags: N-terminal GST; dsDNA, one strand shown
# T9 sequence: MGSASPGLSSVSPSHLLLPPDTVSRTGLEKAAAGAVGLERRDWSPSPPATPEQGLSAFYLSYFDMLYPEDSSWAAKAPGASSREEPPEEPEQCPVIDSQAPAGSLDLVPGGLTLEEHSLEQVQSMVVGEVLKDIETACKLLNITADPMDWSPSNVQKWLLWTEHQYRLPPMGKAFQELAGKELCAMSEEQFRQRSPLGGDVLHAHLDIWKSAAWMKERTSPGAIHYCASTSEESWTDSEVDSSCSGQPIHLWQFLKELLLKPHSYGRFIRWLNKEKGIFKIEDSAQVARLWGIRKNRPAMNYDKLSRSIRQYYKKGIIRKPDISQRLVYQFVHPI
# Outline: as §1
# [15] = biological target: T10, ETV7 (Homo sapiens, UniProt Q9Y603 1-341); details: protein: recombinant; tags: N-terminal GST; dsDNA, one strand shown
# T10 sequence: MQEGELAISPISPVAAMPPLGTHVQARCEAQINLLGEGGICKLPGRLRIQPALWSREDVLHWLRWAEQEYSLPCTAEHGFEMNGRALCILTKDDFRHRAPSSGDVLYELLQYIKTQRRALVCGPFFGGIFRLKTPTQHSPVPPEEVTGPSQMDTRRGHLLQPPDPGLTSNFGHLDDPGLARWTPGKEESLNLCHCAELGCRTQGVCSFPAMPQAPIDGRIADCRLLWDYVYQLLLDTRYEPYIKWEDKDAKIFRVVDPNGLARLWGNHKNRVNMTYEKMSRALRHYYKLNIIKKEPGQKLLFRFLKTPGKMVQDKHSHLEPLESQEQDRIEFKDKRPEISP
# Outline: as §1
# [16] = biological target: T11, ELF5 (Homo sapiens, UniProt Q9UKW6-2 1-255); details: protein: recombinant; tags: N-terminal GST; dsDNA, one strand shown
# T11 sequence: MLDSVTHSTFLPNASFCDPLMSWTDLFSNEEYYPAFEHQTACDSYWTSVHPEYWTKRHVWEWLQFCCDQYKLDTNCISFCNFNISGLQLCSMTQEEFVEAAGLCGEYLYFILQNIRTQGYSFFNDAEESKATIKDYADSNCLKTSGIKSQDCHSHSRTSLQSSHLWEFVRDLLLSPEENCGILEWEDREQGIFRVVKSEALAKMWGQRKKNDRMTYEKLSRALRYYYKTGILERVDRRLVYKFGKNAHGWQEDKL
# Outline: as §1
# [17] = biological target: T12, ETV3 (Homo sapiens, UniProt P41162-2 1-143); details: protein: recombinant; tags: N-terminal GST; dsDNA, one strand shown
# T12 sequence: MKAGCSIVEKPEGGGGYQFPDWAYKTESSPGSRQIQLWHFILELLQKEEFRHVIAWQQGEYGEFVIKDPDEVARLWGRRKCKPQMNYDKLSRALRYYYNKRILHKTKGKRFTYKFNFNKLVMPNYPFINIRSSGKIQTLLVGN
# Outline: as §1
# [18] = biological target: ETV6 (Homo sapiens, UniProt P41212 1-452); details: protein: recombinant; tags: N-terminal GST; dsDNA, one strand shown
# ETV6, sequence (P41212 whole entry): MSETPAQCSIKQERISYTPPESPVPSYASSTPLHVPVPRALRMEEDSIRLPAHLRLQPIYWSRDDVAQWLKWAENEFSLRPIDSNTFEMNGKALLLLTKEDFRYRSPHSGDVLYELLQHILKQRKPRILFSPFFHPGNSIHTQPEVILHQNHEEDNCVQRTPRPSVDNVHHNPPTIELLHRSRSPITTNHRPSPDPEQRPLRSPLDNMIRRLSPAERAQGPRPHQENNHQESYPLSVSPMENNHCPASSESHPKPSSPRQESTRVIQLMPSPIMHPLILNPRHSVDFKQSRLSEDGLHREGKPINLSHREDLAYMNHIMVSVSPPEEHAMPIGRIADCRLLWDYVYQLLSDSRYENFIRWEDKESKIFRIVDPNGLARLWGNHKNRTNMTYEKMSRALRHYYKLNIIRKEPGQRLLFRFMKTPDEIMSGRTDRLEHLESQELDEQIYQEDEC
# Outline: as §1
sequence,measurement,setting,value
CCCGTA,binding signal,[1],"1.16 fold enrichment (6-mer frequency, TF over GST control)"
same,binding signal,[2],"1.25 fold enrichment (6-mer frequency, TF over GST control)"
same,binding signal,[3],"1.22 fold enrichment (6-mer frequency, TF over GST control)"
same,binding signal,[4],"1.31 fold enrichment (6-mer frequency, TF over GST control)"
same,binding signal,[5],"1.16 fold enrichment (6-mer frequency, TF over GST control)"
same,binding signal,[6],"1.21 fold enrichment (6-mer frequency, TF over GST control)"
same,binding signal,[7],"1.3 fold enrichment (6-mer frequency, TF over GST control)"
same,binding signal,[8],"1.14 fold enrichment (6-mer frequency, TF over GST control)"
same,binding signal,[9],"1.17 fold enrichment (6-mer frequency, TF over GST control)"
same,binding signal,[10],"1.16 fold enrichment (6-mer frequency, TF over GST control)"
same,binding signal,[11],"1.09 fold enrichment (6-mer frequency, TF over GST control)"
same,binding signal,[12],"1.19 fold enrichment (6-mer frequency, TF over GST control)"
same,binding signal,[13],"1.2 fold enrichment (6-mer frequency, TF over GST control)"
same,binding signal,[14],"1.24 fold enrichment (6-mer frequency, TF over GST control)"
same,binding signal,[15],"1.12 fold enrichment (6-mer frequency, TF over GST control)"
same,binding signal,[16],"1.21 fold enrichment (6-mer frequency, TF over GST control)"
same,binding signal,[17],"1.21 fold enrichment (6-mer frequency, TF over GST control)"
same,binding signal,[18],"1.25 fold enrichment (6-mer frequency, TF over GST control)"

# Reference: article PMC7862700, “An all-to-all approach to the identification of sequence-specific readers for epigenetic DNA modifications on cytosine”
